ABHD5 PLIN5 PPI – ABHD5-PLIN5 interaction inhibitors, primary screen, cell lysate, split luciferase complementation, luminescence | Perilipin-5 (Homo sapiens) + 1-acylglycerol-3-phosphate O-acyltransferase ABHD5 (Homo … | Split G. princeps luciferase complementation, 4 h | actives 0.78% (n = 360,000) | inhibition, % at 4 µM;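 active means inhibition above the mean inhibition across every tested compound plus 3 SD, cut at about 22% in these data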;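 further: 0% = DMSO only wells and the 100% control is not disclosed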
Platelet DG rel – inhibitors of platelet dense granule secretion, primary screen, cell-based, MLPCN, human platelets; human platelet-rich plasma, SFLLRN dense granule ATP release, luminescence; inhibition, %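 (compounds screened at 7.5 µM in platelet-rich plasma)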; actives 0.22% (n = 300,000); AID 1663, 2009;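 active means mean replicate score, as percent of positive control, at or above 50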
Rce1 inhib – yeast Rce1p protease inhibitors, primary screen, biochemical, fluorescence, cell-free homogeneous; CAAX prenyl protease 2 (Saccharomyces cerevisiae (strain ATCC 204508 / S288c)), Q03530; yeast membranes, quenched prenylated peptide cleavage fluorescence; calls only; actives 0.27% (n = 290,000); AID 2563, 2010;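 active means fall in fluorescence gain of 50% or more versus controls, with final raw signal at or below 3038400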;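 further: plate controls were neutral control wells for no effect and wells lacking membranes for full effect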
Granule exo inh – LAMP-1 surface exposure blockers, TALL-104 cells – cell-based, flow cytometry, MLPCN library, primary screen | actives 0.66% (n = 360,000) | inhibition, % at 10 µM | TALL-104 LAMP-1 surface exposure; cells stimulated with thapsigargin and PMA;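 active means inhibition above about 55%, limit read from the data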
M18AAP inhibitor – PfM18AAP inhibitors, malaria aminopeptidase, primary screen, biochemical, QFRET, recombinant enzyme. inhibition, % at 7.35 µM. M18 aspartyl aminopeptidase (Plasmodium falciparum 3D7). H-Glu-NHMec fluorogenic cleavage. actives 1.2% (n = 290,000);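 active means inhibition above the campaign mean inhibition over all tested compounds plus 3 SD, cut at about 28% in these data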;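 further: 0% = plate median of test compound wells and 100% = 2 mM ZnCl2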
ABHD5 PLIN5 conf – ABHD5-PLIN5 interaction inhibitors, confirmation, biochemical, luminescence | shares compounds with ABHD5 PLIN5 PPI | inhibition, % at 4 µM | actives 67% (n = 2,200); in the data active means inhibition above about 23%;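 further: 0% = DMSO vehicle wells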
HNF4 counter – HNF4 dimerization inhibitors, counter-screen for ABHD5-PLIN5 interaction inhibitor project, biochemical, split-luciferase complementation, luminescence | shares compounds with ABHD5 PLIN5 PPI | inhibition, % at 4 µM | actives 77% (n = 2,200) | AID 651674, 2012;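 active means mean inhibition across replicate wells exceeding the computed hit threshold, cut at about 13% in these data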;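 further: light from luciferase halves that rejoin when HNF4 fusion proteins dimerize; 0% = DMSO only wells and the 100% control is not given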
Target sequence (P41235 whole entry, looked up, the tested form may be a part): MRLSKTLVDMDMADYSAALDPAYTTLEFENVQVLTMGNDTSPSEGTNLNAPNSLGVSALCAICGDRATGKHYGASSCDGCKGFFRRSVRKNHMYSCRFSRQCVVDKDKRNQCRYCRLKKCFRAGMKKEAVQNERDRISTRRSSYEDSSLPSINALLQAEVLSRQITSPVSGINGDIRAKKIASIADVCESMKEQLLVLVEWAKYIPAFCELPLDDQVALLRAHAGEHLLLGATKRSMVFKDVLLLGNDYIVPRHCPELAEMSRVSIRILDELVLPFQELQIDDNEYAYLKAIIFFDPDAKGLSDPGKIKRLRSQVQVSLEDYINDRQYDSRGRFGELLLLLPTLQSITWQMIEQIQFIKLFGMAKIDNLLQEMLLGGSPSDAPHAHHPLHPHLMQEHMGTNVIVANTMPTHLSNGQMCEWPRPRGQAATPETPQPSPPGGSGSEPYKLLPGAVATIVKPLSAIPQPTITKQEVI
An asterisk follows results filed as active; i = inactive; / = not tested or not shown. A selection: hits, their analogues and other compounds. The true share with any hit is near 2.6%.

SMILES	ABHD5 PLIN5 PPI	Platelet DG rel	Rce1 inhib	Granule exo inh	M18AAP inhibitor	ABHD5 PLIN5 conf	HNF4 counter
CCOC(=O)C1(Cc2cccc(OC)c2)CCN(CCO)CC1	9	-1	i	-3	10	/	/
COC(=O)[C@H]1[C@H]2C[C@@H]3c4[nH]c5cc(OC)ccc5c4CCN3C[C@H]2C[C@@H](OC(=O)c2ccc(N)cc2)[C@@H]1OC	7	-1	i	3	8	/	/
CCCCCCCCn1c(=O)c(C(=O)OCC)c(O)c2ccccc21	-2	0	i	4	7	/	/
Cc1ccc2sc(N(CCCN(C)C)C(=O)c3ccc(S(=O)(=O)N4CCOCC4)cc3)nc2c1C	14	/	i	9	/	/	/
COc1ccc(NCc2nc3ccccc3n2CCOc2ccccc2)cc1	29*	0	i	27	-3	6	2
Clc1nssc1=Nc1ccccc1	-8	/	/	-1	17	/	/
COc1cc(/C=C(/C(=O)c2cccs2)c2nc3ccccc3[nH]2)cc(OC)c1O	60*	17	i	19	17	88*	88*
CC(C)(C)OC(=O)NCCc1nnc(S(=O)(=O)Cc2ccc(Cl)cc2Cl)o1	26*	0	i	8	-14	39*	74*
Cc1[nH]n(-c2ccc([N+](=O)[O-])cc2)c(=O)c1C=NCCc1c[nH]c2ccccc12	1	19	i	28	0	/	/
O=c1c2c(-c3ccccc3)csc2nc2c3ccccc3c(NCCN3CCOCC3)nn12	23*	4	i	67*	16	11	5
Cc1cccc2cc(C#N)c(NCc3ccccc3)nc12	-6	-10	i	-2	1	/	/
Cc1cccc(C(=O)NCC(=O)OCC(=O)N2CCN(S(=O)(=O)c3ccc(C)cc3C)CC2)c1	6	/	/	-5	/	/	/
CC(=O)NC(CSC(CC(=O)c1ccco1)c1ccc(C)cc1)C(=O)O (stereo not given)	50*	-1	i	0	10	40*	40*
O=S(=O)(C/C(=C/CO)S(=O)(=O)c1ccccc1)c1ccccc1	65*	2	i	22	-11	95*	92*
Cc1cccc(C)c1N=C1SC(CC(=O)Nc2c(C)cccc2C)C(=O)N1CCc1ccccn1 (stereo not given)	5	-2	i	-1	1	/	/
Cc1ccc(SC(CC(=O)c2ccc(C)cc2)C(=O)O)cc1 (stereo not given)	69*	10	i	55	-15	29*	73*
Cc1[nH]c2ccccc2c1C(=O)/C=C\c1ccccc1Cl	-3	8	i	-1	0	/	/
C=CCN1C(=O)/C(=C2/Sc3ccccc3N2C)SC1=Nc1ccccc1C	-5	11	i	1	-4	/	/
O=C1C=CC2=C3c4cc(O)c(O)cc4CC3(O)COC2=C1O (stereo not given)	28*	/	/	-2	/	64*	33*
COc1ccc(C2=CC(=O)N(Nc3ccccc3)C2=O)cc1	88*	11	i	3	20	86*	88*
Cc1nn(C)cc1NC(=O)CCSc1nc(-c2ccco2)cc(C(F)(F)F)n1	88*	5	i	1	7	6	3
O=C(Nc1ccc(Br)cc1)c1ccc(CSC2=NCCS2)cc1	-9	2	i	22	2	/	/
O=c1cc([O-])[n+]2c3n1CCCN3CCC2	2	-7	i	2	-5	/	/
COCCN(C(=O)COC(=O)C12CC3CC(CC(C3)C1)C2)c1c(N)n(Cc2ccccc2)c(=O)[nH]c1=O	4	/	/	2	/	/	/
CCCCCNC(=O)C(c1ccncc1)n1c(=O)c(-c2ccco2)nc2ccccc21 (stereo not given)	58*	/	/	-4	/	35*	15*
O=c1cc(O)n(C2CCCCCC2)c(=O)[nH]1	-23	-2	i	0	9	/	/
